TNAP act DEA = human TNAP activation, intermediate phosphate acceptor | 64,000 tested, under 10 active | activation factor at 20 µM | purified TNAP, CDP-star luminescence, 100 mM DEA, 30 min; active compounds read high; scale: 0 levamisole-inhibited, 1 vehicle-only enzyme | AID 813 | P05186;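 active = activation factor of at least 2 at 20 µM, relative to controls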
HePTP inhibitor = inhibitors of human HePTP phosphatase; recombinant HePTP phosphatase activity, OD absorbance; inhibition, % at 20 µM; actives 0.64% (n = 110,000); AID 521; in the data active = inhibition above about 50%;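 note: plate controls were vehicle for no effect and reference inhibitor for full effect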
PLAP act = activators of human placental alkaline phosphatase; P05187; purified PLAP enzyme, luminescent substrate read-out; active compounds read high; activation fold at 20 µM; actives 1.2% (n = 96,000); AID 696; in the data active = activation fold above about 2
D1 allo mod = allosteric modulators of human D1 dopamine receptor; HEK293 D1, CRE-luciferase, dopamine EC30 potentiation; actives deviate in either direction; B-score at 10 µM; actives 5.9% (n = 58,000); AID 641;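 active = luminescence count or its row- and column-corrected plate score outside the 99.7% band of the plate's sample wells, on either side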
Target sequence (P21728 whole entry, looked up): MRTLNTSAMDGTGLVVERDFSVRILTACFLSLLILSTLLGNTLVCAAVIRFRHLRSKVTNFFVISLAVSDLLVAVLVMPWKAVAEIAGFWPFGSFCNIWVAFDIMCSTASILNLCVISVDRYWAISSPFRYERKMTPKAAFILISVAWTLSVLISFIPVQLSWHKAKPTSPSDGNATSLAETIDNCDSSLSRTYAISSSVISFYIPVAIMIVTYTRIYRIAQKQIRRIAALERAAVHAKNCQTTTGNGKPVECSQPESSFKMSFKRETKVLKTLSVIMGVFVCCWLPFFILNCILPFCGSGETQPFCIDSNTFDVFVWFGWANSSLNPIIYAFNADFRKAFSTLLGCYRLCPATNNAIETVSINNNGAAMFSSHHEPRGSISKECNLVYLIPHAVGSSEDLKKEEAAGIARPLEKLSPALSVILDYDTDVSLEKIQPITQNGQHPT
Calb biofilm kill = kills Candida albicans biofilms | inhibition, % at 6 µM | actives 0.14% (n = 85,000) | C. albicans biofilm + clotrimazole, Alamar Blue | AID 834;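 active = inhibition above 20%; inactive = inhibition below 20%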;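 note: preformed 24 hr biofilms exposed to compound for 48 hr; 0% = biofilm without compound and 100% = blank killed by clotrimazole plus chlorhexidine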
DAT uptake mod = changed human dopamine transporter uptake under cocaine IC80. Q01959. LLC-PK1 hDAT cells, [14C]-dopamine uptake with cocaine IC80; actives deviate in either direction. B-score at 10 µM. actives 1.3% (n = 110,000);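 active = Z score or B-score, a plate-position-corrected score, falls beyond the plate's 99.7% confidence bounds, in either direction; inactive = both scores lie inside the 99.7% bounds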;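 note: scored against the spread of the other compound wells on the same plate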
D1 mod confirm = D1 receptor (human) allosteric modulation, confirmed; shares compounds with D1 allo mod; HEK293 D1 CRE-luciferase, dopamine EC30 potentiation; active compounds read high; luminescence at 10 µM; actives 88% (n = 2,200); AID 642;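 active = luminescence in either of two replicates above the same-plate mean plus 3 SD of the low-dose dopamine control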
D1 no dopamine = D1 (human) signaling in absence of dopamine | shares compounds with D1 allo mod | actives 0.8% (n = 1,900) | HEK293 D1 CRE-luciferase, luminescence, no dopamine; active compounds read high | AID 646 | luminescence at 10 µM; in the data active = luminescence above about 3900
Isoprot counter = alters isoproterenol CRE-luciferase response in HEK293 cells. actives 63% (n = 2,200). shares compounds with D1 allo mod. HEK293 D1 CRE-luciferase, isoproterenol EC30 counter-screen; active compounds read high. luminescence at 10 µM. AID 647;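 active = luminescence in either replicate above plate mean of wells with a partly effective reference agonist dose plus 3 SD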;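 note: isoproterenol raises cAMP through native beta-adrenoceptor Gs so signal bypasses D1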
* hit, by the source's call; x = no result shown. The entries come from a sample that favours hits as a whole.

SMILES	TNAP act DEA	HePTP inhibitor	PLAP act	D1 allo mod	Calb biofilm kill	DAT uptake mod	D1 mod confirm	D1 no dopamine	Isoprot counter
Cn1c(SCc2ccon2)nc2ccccc2c1=O	x	x	1	5.89*	1.7	-0.247	6248*	1464	3076
Cc1onc(-c2ccccc2)c1C(=O)Nc1nc2c(s1)CCCC2	1	3.3	1.2	0.0534	-1.5	-0.0504	x	x	x
CCC(C)Sc1nc2c(c(=O)n1C)SC(C)C2 (stereo not drawn)	0.9	0.6	1	3.95*	4.2	0.596	8748*	1640	2616
COc1cccc(-c2nnc(NC(=O)c3ccc(S(=O)(=O)N4CC(C)OC(C)C4)cc3)o2)c1 (stereo not drawn)	1	5.4	1.5	2.83*	x	x	5492	1692	2396
CCC(=O)N1CCc2cc(S(=O)(=O)N3CCN(C(=O)c4ccco4)CC3)ccc21	0.9	1.2	1.2	1.52	7.5	-0.0807	x	x	x
COc1ccc(S(=O)(=O)N2CCN(c3c(C)cccc3C)CC2)cc1OC	1	-2.5	1.6	0.352	11.3	0.266	x	x	x
CCCn1c(=O)c2ccccc2n2c(SCC(=O)NCc3cccs3)nnc12	0.9	4.7	0.7	-2.14	3.8	0.814	x	x	x
CCOC(=O)C1CCN(CC(=O)Nc2c(C(=O)OC)[nH]c3cccc(Cl)c23)CC1	0.9	-4.0	1.6	3.73*	4.6	0.31	9896*	1640	3104*
CCOC(=O)C1CCN(c2c(NCCN3CCN(c4ccccc4)CC3)c(=O)c2=O)CC1	0.9	-1.9	1.1	-1.32	11.8	-0.448	x	x	x
CCOc1cc(CNc2ccc3cn[nH]c3c2)ccc1OC	x	x	1.4	x	5.8	1.01	x	x	x
CCOC(=O)Nc1sc(C(=O)N(CC)CC)c(C)c1C(=O)OCC	0.9	-0.1	1	5.08*	3.2	1.85	14176*	1880	2900
COc1ccc(-c2cc(C(F)(F)F)n3nc(C(=O)N4CCOCC4)cc3n2)cc1	x	-1.3	x	x	x	x	x	x	x
COc1ccc(C2(C)NC(=O)N(Cc3cc(Cl)cc4c3OCOC4)C2=O)cc1OC (stereo not drawn)	0.9	1.4	1.2	10.4*	9.6	0.546	22312*	1836	5968*
COc1ccc(N2CCN(S(=O)(=O)c3cccc4cccnc34)CC2)cc1	0.9	-0.7	1.4	8.73*	0.1	0.507	19744*	1632	5252*
O=C(/C=C/c1ccccc1)NCCSc1ccccn1	x	-22.2	x	x	x	x	x	x	x
O=C(COc1ccc(Cl)cc1)Nc1ccc(Oc2ccccc2)cc1	x	6.2	x	x	x	x	x	x	x
COc1ccc(-c2noc(CCN3C(=O)c4ccccc4C3=O)n2)cc1OC	0.9	0.4	1.2	2.61*	2.1	0.124	17536*	1456	3152
CCOc1ccc(Nc2oc(-c3ccco3)nc2C#N)cc1	0.9	6.0	0.9	4.02*	1.7	0.0295	19668*	1436	3456*
Cc1ccc(-c2noc(CSc3nnc(CCc4ccccc4)n3-c3ccccc3)n2)cc1	x	x	1.6	x	0.9	0.0986	x	x	x
CCOC(=O)c1cc(-c2ccc(N)cc2)sc1N	0.9	0.7	0.8	10.5*	-2.2	0.192	21552*	1580	3604*
O=C(CSC1=NCCS1)n1c2ccccc2c2ccccc21	x	-3.3	x	x	x	x	x	x	x
O=C(c1ccccc1)c1coc2ccc(O)c(CN3CCOCC3)c12	1	9.0	1.5	7.59*	2.9	1.83	13536*	1636	3372*
COc1ccc(C(=O)N2c3c(C)cccc3C(Nc3ccccc3C)CC2C)cc1 (stereo not drawn)	x	5.7	x	x	x	x	x	x	x
Cn1nnnc1Sc1ncnc2scc(-c3ccc(F)cc3)c12	0.9	9.3	x	11.9*	x	x	4984	1648	2320
COC(=O)c1[nH]c2cccc(Cl)c2c1NC(=O)CN(C)C1CCCCC1	0.8	-6.2	1.5	11.1*	5.4	0.108	16352*	1684	3040*
SMILES	TNAP act DEA	HePTP inhibitor	PLAP act	D1 allo mod	Calb biofilm kill	DAT uptake mod	D1 mod confirm	D1 no dopamine	Isoprot counter
CCOC(=O)C1=C(O)/C(=C/c2cccc(O)c2)SC1=Nc1ccccc1	x	-2.9	x	x	x	x	x	x	x
Cn1nnnc1Sc1ncnc2scc(-c3ccccc3)c12	1	-0.8	0.9	5.57*	x	-1.12	22236*	1604	5292*
CCOC(=O)c1ccc(-n2c(C)nc3ccccc3c2=O)cc1	0.9	3.6	1.3	0.00929	7.1	1.81	x	x	x
Cc1ccc2nc(NC(=O)c3ccccc3Cl)sc2c1	x	-7.0	x	x	x	x	x	x	x
Nc1nc2c3ccccc3nc(Cc3ccccc3)n2n1	0.9	4.8	0.9	15.8*	-0.2	-0.935	11064*	1640	3752*
COC(=O)c1ccc(CS(=O)(=O)c2ccccc2C)o1	0.9	8.9	x	4.6*	8.4	-0.273	6940	1632	2348
CCn1c2ccccc2c2nnc(SCCCn3c(=O)[nH]c4ccccc43)nc21	0.9	2.8	1.4	9.59*	6.7	0.42	10684*	1736	3096
Cc1ccc(-n2nc3c(c2NC(=O)c2c(-c4ccccc4Cl)noc2C)CSC3)cc1	0.9	4.0	1.3	4.57*	2.3	3.03*	4636	1496	2444
CCOC(=O)c1ccc(Oc2nc(NC)nc(SC)n2)cc1	1	-10.6	1	7.95*	2.4	0.457	17796*	1848	3272
CCOc1ccc(/C=C/C(=O)c2ccc(F)cc2)cc1	x	-12.2	x	x	x	x	x	x	x
c1ccc(Cc2nn3c(COc4ccccc4)nnc3s2)cc1	0.9	6.3	1.1	9.15*	2.6	0.0924	17316*	1624	3636*
COc1ccccc1C1CC(=O)Nc2ccc3ccccc3c21 (stereo not drawn)	x	2.5	x	x	x	x	x	x	x
CSc1oc(-c2ccco2)nc1S(=O)(=O)c1ccc(Br)cc1	1	4.5	1	3.99*	10.9	-0.453	15096*	1696	3024
CCOC(=O)c1c(N)c(C#N)c(C)n1-c1ccc(Cl)cc1	x	6.3	x	x	x	x	x	x	x
O=C(NCc1ccc2c(c1)OCO2)c1ccccn1	1	3.2	x	2.84	4.2	-0.607	x	x	x
CCOC(=O)c1c(N)c(C#N)cn1-c1ccccc1	0.9	5.0	0.9	20.1*	-1.0	0.624	19404*	1788	4256*
CN1C(=O)CS/C1=N/S(=O)(=O)c1ccc([N+](=O)[O-])cc1	x	6.9	x	x	x	x	x	x	x
COc1ccc(N2CCN(c3ncnc4c3cnn4-c3ccc(C)cc3C)CC2)cc1	0.8	3.7	0.9	-0.759	-4.9	0.245	x	x	x
CCc1c(C)sc(NC(=O)c2c(-c3ccccc3Cl)noc2C)c1C(=O)OC	x	3.8	x	x	x	x	x	x	x
CC(=O)C1=C(C)NC(SCC(=O)c2ccc(F)cc2)=C(C#N)C1c1ccco1 (stereo not drawn)	0.9	0.4	1.2	5.55*	x	0.659	3664*	1712	2392
Nc1ccc(C(=O)O)c(O)c1	0.9	12.8	x	-0.225	11.8	-1.51	x	x	x

Screening data: PubChem BioAssay, several laboratories
